Shiga toxin inh = Shiga toxin inhibition. inhibition, % at 38.7 µM. Vero cells, Shiga toxin protein synthesis inhibition reporter. 9.2% of 290,000 active; in the data active = inhibition mostly above about 28%, no sharp cut-off; inactive = mostly below about 43%; also: 0% is about no effect
HCMV inh = human cytomegalovirus inhibition. 4.5% of 410,000 active. activity change, negative = inhibition, % at 57.5 µM. HFF cells, HCMV-luciferase reporter, 72 h; hits give low values; in the data active = activity change below about -60%; inconclusive = no clear call, values can overlap the other calls; inactive = above about -39%; also: % is scaled to controls: 0 for no effect and ±100 for the full control effect
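Two-dose cell screen: HFF monolayers treated with compounds and infected with luciferase-expressing HCMV at 1 PFU/cell, 72 h at 37C, then lysed for luciferase measurement.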
CHX counter = counter-screen for Shiga toxin inhibitors: cycloheximide protein synthesis inhibition; cell reporter, cycloheximide protein synthesis inhibition counterscreen; 12% of 300,000 active; max response, %; AID 2314; in the data active = max response mostly above about 13%, no sharp cut-off; inactive = mostly below about 14%; also: read at 38.3 µM for the half of the compounds with a filed dose; 0% is about no effect
HCV inhibitor = blocks hepatitis C virus. Potency, µM (highest dose often 41.8 µM), for the others: at the highest dose activity change, negative = inhibition, most hits filed as inhibitors. 3.4% of 340,000 active. Huh7.5.1 HCVcc-Cre infection, luciferase reporter, 44 h; also: potency is read from the fitted curve at half-maximal effect; % is scaled to controls: 0 for no effect and ±100 for the full control effect
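Compounds are dispensed onto cells plated 4 h earlier at 1,000 per well, with HCVcc-Cre virus (about 0.5 moi) added next. Following 44 h of culture, luminescent signal is measured for 15 sec after 15 min with substrate at room temperature.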
Pf growth 96h = P. falciparum growth inhibition at 96 hour, primary screen for plastid delayed-death inhibitors | 6.9% of 320,000 active | P. falciparum luciferase reporter growth, 96 h | Potency, µM (titrated, usually from 28.7 µM), without a hit: top-dose activity change, negative = inhibition, most hits filed as inhibitors; also: potency is read from the fitted curve at half-maximal effect; % is scaled to controls: 0 for no effect and ±100 for the full control effect
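P. falciparum expressing integrated firefly luciferase, in erythrocytes at 2% hematocrit, 0.05% parasitemia, incubated with compounds 96 h at 37 C, 5% CO2. Growth inhibition read as loss of luminescence; two-generation exposure targets delayed-death apicoplast inhibitors.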
Pf growth 48h = inhibits P. falciparum growth in the first generation, 48 h | P. falciparum luciferase growth in erythrocytes, 48 h | Potency, µM (series often up to 28.7 µM), for inactives: top-dose activity change, negative = inhibition, actives largely listed as inhibitors | 5.9% of 310,000 active; also: potency is read from the fitted curve at half-maximal effect; % is scaled to controls: 0 for no effect and ±100 for the full control effect
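Luciferase-expressing parasites in RBCs, 2% Hct / 0.1% parasitemia final; RPMI 1640 + 0.5% Albumax; 37 C, 5% CO2, one generation; luminescence read-out, lower signal = inhibition.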
* = called active by the depositor; ? = inconclusive; nt = not tested or not shown; [ ] = remark or other dose. Compounds with a hit are over-represented: about 21% of the library has one in this group of screens. Unless noted, calls follow the shape of the dose curve; as a rule, active = well fitted inhibition curve with a large enough effect; inconclusive = small, poorly fitted or top-dose-only effect, or another doubt; inactive = no such curve, though single readings can be large or run the other way.

SMILES	Shiga toxin inh	HCMV inh	CHX counter	HCV inhibitor	Pf growth 96h	Pf growth 48h
CC1CCCCN1C(=O)c1ccc2c(c1)N(Cc1ccc(Cl)cc1)C(=O)c1ccccc1S2=O (centres undefined)	nt	-15	nt	nt	nt	nt
COC(=O)c1c(NC(NC(=O)CC(C)C)C(Cl)(Cl)Cl)sc2c1CCC2 (centres undefined)	9	-26	11	?	12µM*	?
COc1cc(C=O)ccc1OCC(=O)Nc1ccc2c(c1)OCO2	44*	-33	20*	-6%	?	9%
Cc1ccc(NC(=O)c2cc(-c3ccco3)on2)cc1C	99*	-1	38*	-6%	?	332%
COCCNC(=O)C(c1ccc(F)cc1)N(CCOC)C(=O)CCC(=O)Nc1ccccn1 (centres undefined)	-5	0	6	22%	4%	2%
CCc1ccc(NC(=O)Nc2ccon2)cc1	62*	102	68*	4%	?	159%
Cc1ccccc1-c1nc(CS(=O)(=O)CC(=O)NCc2cccc(Cl)c2)c(C)o1	nt	14	nt	nt	nt	nt
Oc1ccc(COCc2ccc(F)cc2)c2cccnc12	nt	nt	nt	nt	4.1µM*	2.9µM*
Cc1c(C#N)c(NC(=O)c2cccc(Cl)c2)n(Cc2ccccc2)c1C	-4	-27	-1	5%	13µM*	12µM*
O=C(/C=C/c1ccco1)Nc1cccc(C(=O)Nc2ccccc2C(=O)O)c1	-6	0	-1	-1%	28%	35%
Cc1cccc(NC(=O)c2oc3ccc(S(=O)(=O)N(C)C4CCCCC4)cc3c2C)c1C	nt	-75*	nt	nt	nt	nt
CC12CCC=CC1C(c1ccc(F)c(Br)c1)N(Cc1ccccc1)C2=O (centres undefined)	-3	nt	2	nt	nt	nt
Cc1ccc(C2=NCCn3c2c2ccccc2[n+]3[O-])cc1	nt	-12	nt	11%	57%	-17%
O=C(CSC1=Nc2ccccc2N=C(c2ccc(F)cc2)C1)NCc1ccc(Cl)cc1	nt	-25	nt	nt	nt	nt
O=C(NCc1cccnc1)c1sc2cc(Cl)ccc2c1Cl	-20	-22	0	-2%	104%	4%
CN(C)c1cccc(C(=O)OCC(=O)Nc2ccccc2Cl)c1	42*	43	22	-18%	-7%	14%
CCC(c1nnnn1-c1c(C)cccc1C)N1CCN(C/C=C/c2ccccc2)CC1 (centres undefined)	nt	-68*	nt	nt	nt	nt
Cc1ccc(S(=O)(=O)NCCC(=O)NNC(=O)c2ccccc2Cl)cc1C	nt	-32	nt	-8%	6%	36%
O=C(NCCC(=O)N1CCN(c2ccccc2O)CC1)c1ccc(Br)cc1	nt	-12	nt	0%	?	?
CC(C)[C@H](NC(=O)c1ccc([N+](=O)[O-])cc1Cl)C(=O)N1CCN(C/C=C/c2ccccc2)CC1	nt	-20	nt	14µM*	nt	nt
COc1ccccc1OCc1nnc(-c2ccccc2)o1	nt	-17	nt	nt	nt	nt
N=C1S/C(=C\c2ccc(-c3cccc(Cl)c3)o2)C(=O)N1c1nccs1	10	-78*	9	14%	?	4.7µM*
CN(CC(=O)Nc1ccc(F)cc1)C(=O)c1ccc(OCc2ccccc2)cc1	nt	-7	nt	1%	1%	-26%
O=c1c2ccccc2nc(CSc2ncnc3nc[nH]c23)n1-c1cccc(C(F)(F)F)c1	-19	-3	-3	-13%	nt	?
COc1cc(NC(=O)c2ccnc(N)c2)cc(C(=O)Nc2cccc(C(F)(F)F)c2)c1	2	21	-1	-26%	1.9µM*	2.1µM*
SMILES	Shiga toxin inh	HCMV inh	CHX counter	HCV inhibitor	Pf growth 96h	Pf growth 48h
Cc1oc2ncn(CC(C)C)c(=O)c2c1C(=O)NC(C)c1ccccc1 (centres undefined)	nt	-1	nt	nt	nt	nt
CCC1CCCCN1CCCNC(=O)c1ccc2c(c1)N(Cc1ccccc1F)C(=O)c1ccccc1S2(=O)=O (centres undefined)	nt	-101*	nt	nt	nt	nt
CCOC(=O)c1c(C)[nH]c(C=Nc2ccccc2)c1O	1	nt	16	-1%	9.3µM*	-1%
CCOC(=O)Cn1c(C2CC(=O)N(c3ccc(C)cc3)C2)nc2ccccc21 (centres undefined)	nt	-2	nt	nt	nt	nt
O=C(O)c1ccc(S(=O)(=O)N(Cl)Cl)cc1	nt	nt	nt	nt	-11%	-5%
CSc1nc2nc(C(F)(F)F)cc(-c3ccccc3)n2n1	-5	-15	-1	-18%	2.9µM*	nt
CC(=O)N1CCc2c(sc3c2c(=O)n(CCc2ccccc2)c(=O)n3Cc2cccc(C)c2)C1	nt	-1	nt	nt	nt	nt
COc1ccc(C(=O)NCc2nnc(SCC(=O)NC3CCCC3)o2)cc1	0	-28	12	4%	28%	-11%
CS(=O)(=O)Nc1ccc(OCc2ccccc2)cc1	55	142	19*	-10%	11%	nt
Cc1ccc(NCC(=O)Nc2cccc(S(=O)(=O)N(C)C)c2)cc1S(=O)(=O)N1CCCCCC1	nt	-81*	nt	10µM*	?	?
Cc1nc(C)c(-c2ccc(SCC(=O)Nc3ccc(Br)cc3)nn2)s1	nt	-69*	nt	nt	nt	nt
CCC(Oc1ccccc1)C(=O)Nc1ccc2oc(-c3ccc(OC)cc3)nc2c1 (centres undefined)	nt	68	nt	nt	nt	nt
O=C(NCCc1ccc(Cl)cc1)c1cc(-c2ccccc2)n[nH]1	nt	-21	nt	nt	nt	nt
O=C(N/N=C/c1c(Cl)[nH]c2ccccc12)c1ccc2c(c1)OCCO2	60*	19	55*	-20%	127%	51%
COc1ccc(CNC(=O)c2cnn3c(C(F)F)cc(C)nc23)cc1OC	-3	30	-2	10µM*	?	-9%
COC(=O)c1[nH]c2ccc(F)cc2c1NC(=O)CCN1CCN(C(=O)c2ccco2)CC1	48	19	-1	nt	?	35%
COc1ccc(OC)c(N(CC(=O)NCc2ccccn2)S(C)(=O)=O)c1	-15	12	12	17%	50%	1%
CCN1C(=O)/C(=C/c2nc3ccccc3c(=O)n2-c2ccc(C)cc2)c2ccccc21	10	-78*	16	-10%	?	?
CC(C)[C@@]1(NC(=O)[C@@H]2C=C3c4cccc5[nH]cc(c45)C[C@H]3N(C)C2)O[C@@]2(O)[C@@H]3CCCN3C(=O)[C@H](Cc3ccccc3)N2C1=O	-13	nt	-2	-3%[8.37 µM]	2.3µM*	2.9µM*

Screens (PubChem BioAssay)
